Screening results as filed in PubChem BioAssay.
An excerpt weighted towards active compounds, which were near 9.4% of everything screened.
FLuc counter: qHTS profiling assay for firefly luciferase inhibitor/activator using purifed enzyme and Km concentrations of substrates (counterscreen for miR-21 project); Luciferin 4-monooxygenase (Photinus pyralis), P08659; purified FLuc, Km substrates, luminescence inhibition; Potency, µM (doses to about 57.5 µM), hits mostly inhibitors; 360,000 compounds, 6.9% hits; AID 588342, 2011; also: nearly all actives have a fitted effect of over 55% in size
Target sequence (P08659 whole entry, looked up): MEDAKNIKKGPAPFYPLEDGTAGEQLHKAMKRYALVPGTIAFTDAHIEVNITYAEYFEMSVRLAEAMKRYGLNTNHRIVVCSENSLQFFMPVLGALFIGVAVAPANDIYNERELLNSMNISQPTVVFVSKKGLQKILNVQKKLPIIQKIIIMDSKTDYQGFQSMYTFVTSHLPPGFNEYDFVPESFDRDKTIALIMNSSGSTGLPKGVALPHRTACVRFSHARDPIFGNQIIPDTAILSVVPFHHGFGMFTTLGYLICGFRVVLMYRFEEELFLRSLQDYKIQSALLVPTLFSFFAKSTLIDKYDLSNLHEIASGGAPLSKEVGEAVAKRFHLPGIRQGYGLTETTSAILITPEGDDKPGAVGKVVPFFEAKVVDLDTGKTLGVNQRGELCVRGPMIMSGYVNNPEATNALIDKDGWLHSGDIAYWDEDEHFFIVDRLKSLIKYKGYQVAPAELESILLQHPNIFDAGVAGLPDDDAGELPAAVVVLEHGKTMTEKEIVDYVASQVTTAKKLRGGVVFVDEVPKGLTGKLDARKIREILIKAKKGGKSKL
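Biochemical qHTS of compounds, final roughly 60 µM downward over six points, against 10 nM purified firefly luciferase using Km concentrations of substrates (10 uM D-luciferin, 10 uM ATP) in Tris acetate pH 7.5 buffer; luminescence output.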
ELG1 repair inh: qHTS screen for small molecules that inhibit ELG1-dependent DNA repair in human embryonic kidney (HEK293T) cells expressing luciferase-tagged ELG1 | HEK293T ELG1-luciferase reporter, luminescence, 16 h; DNA damage induced by 5-fluorouridine | Potency, µM (top dose mostly 46.1 µM), hits mostly inhibitors | 330,000 compounds, 2.3% hits | AID 504467, 2011; also: nearly all actives have a fitted effect of over 55% in size
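Quantitative HTS, concentration-response format. 2,000 cells/well co-treated with 5-fluorouridine and compound, 16 hr in 5% CO2 at 37 °C; ONE-Glo luminescence read after 30 min.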
ELG1 genotoxic: qHTS screen for small molecules that induce genotoxicity in human embryonic kidney (HEK293T) cells expressing luciferase-tagged ELG1 | HEK293T ELG1-luciferase reporter, luminescence, 16 h | Potency, µM (titrated, usually from 46 µM), usual class: activators | 330,000 compounds, 1.3% hits | AID 504466, 2011; also: nearly all actives have a fitted effect of over 60% in size
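HEK293T cells expressing luciferase-tagged ELG1 were treated with compound or DMSO for 16 hr at 37°C. Luciferase activity was then read after 30 min with ONE-Glo at room temperature; rising signal flags genetic stress.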
SMN2 splice up: qHTS Assay for Enhancers of SMN2 Splice Variant Expression; AID 1458, 2008; HEK293 SMN2-luciferase splicing reporter, luminescence, 30-36 h; 210,000 compounds, 2.8% hits; Potency, µM (top dose mostly 46.1 µM), usual class: activators; also: nearly all actives have a fitted effect of over 55% in size
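HEK293 cells carry an SMN2 […]–luciferase reporter in which exon 7 inclusion puts luciferase in frame. Cells were plated 10-12 h before compound addition, then incubated 30-36 h at 37C. ONE-Glo luminescence was read; sodium butyrate at 4.5 mM final served as control.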
Rab9 prom act: qHTS Assay for Rab9 Promoter Activators | Potency, µM (titrated, usually from 9.22 µM), actives largely listed as activators | 320,000 compounds, 2.8% hits | Huh7 Rab9 promoter-luciferase reporter, luminescence, 24 h; also: nearly all actives have a fitted effect of over 60% in size
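Stable Rab9-luc Huh7, 1500 cells/well, 2 h settle; cmpd in DMSO, 24 h, 37 °C/5% CO2; luciferase reagent 10 min RT; luminescence.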
NPC1 promoter act: qHTS Assay for NPC1 Promoter Activators; Huh7 NPC1 promoter luciferase reporter, 24 h; Potency, µM (highest dose often 9.22 µM), usual class: activators; 320,000 compounds, 2.4% hits; AID 485313, 2010; also: nearly all actives have a fitted effect of over 60% in size
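Stable NPC1-promoter luciferase Huh7 line; cpd (DMSO) 24 h, 37 °C, 5% CO2; Amplite luciferase reagent 10 min RT; luminescence readout. qHTS format.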
Of the large screens only hits and unclear results are named; the others gave an inactive call. Calls follow the shape of the dose curve; as a rule, active = well fitted curve in the direction sought with a large enough effect; inconclusive = small, poorly fitted or top-dose-only effect, or another doubt; inactive = no such curve, though single readings can be large; an effect the other way counts as inactive or inconclusive.

COc1cc(CN2CCCCC2)cc2cc(C(=O)O)c(=O)oc12	none (no result: FLuc counter, ELG1 repair inh, ELG1 genotoxic, Rab9 prom act, NPC1 promoter act)
O=C(O)c1cccc(NC(=O)C2CCCO2)c1 (centres undefined)	none
CCCn1c(C)nc2c(c1=O)c1nc3ccccc3nc1n2CCC1=CCCCC1	none
O=[N+]([O-])c1cccc(N/N=C/c2cc([N+](=O)[O-])ccc2O)c1	FLuc counter inconclusive, ELG1 repair inh inconclusive, ELG1 genotoxic inconclusive, NPC1 promoter act inconclusive
Cc1cc(=O)[nH]c2ccc(S(=O)(=O)Nc3ccccc3)cc12	ELG1 repair inh inconclusive, ELG1 genotoxic 23.1µM (no result: SMN2 splice up)
Cc1c(CCC(=O)N[C@@H](CC(C)C)C(=O)O)c(=O)oc2cc3oc4c(c3cc12)CCCC4	FLuc counter 17µM, ELG1 repair inh inconclusive (no result: SMN2 splice up)
COc1ccccc1N(C)S(=O)(=O)c1ccc(C(=O)NC2CCCCC2)cc1	ELG1 repair inh 23µM (no result: FLuc counter, SMN2 splice up)
O=[N+]([O-])c1ccc(CCO)cc1	none (no result: FLuc counter, ELG1 repair inh, ELG1 genotoxic, Rab9 prom act, NPC1 promoter act)
COc1cc(/C=N/NC(=O)C(N)=O)ccc1OC(=O)c1cccs1	none
COc1ccc(Nc2cccccc2=O)cc1	FLuc counter inconclusive, ELG1 repair inh inconclusive
CCN(CC)CCCN(C(=O)c1ccco1)c1nc(-c2ccc(Cl)cc2)cs1	none (no result: SMN2 splice up)
O=C(Nc1cccc2ccccc12)c1ccc([N+](=O)[O-])s1	ELG1 repair inh 16.4µM
O=C(CCCCCn1c(=O)c2sccc2n(CC(=O)Nc2cc(C(F)(F)F)ccc2Cl)c1=O)NCc1ccccc1Cl	none (no result: ELG1 repair inh, ELG1 genotoxic, Rab9 prom act, NPC1 promoter act)
CC(/C=C/c1ccc(N(C)C)cc1)=N\N=C1\NC(=O)CC(C(=O)Nc2ccccc2)S1 (centres undefined)	FLuc counter 2.4µM, ELG1 repair inh inconclusive, SMN2 splice up 16µM, Rab9 prom act inconclusive, NPC1 promoter act inconclusive
COc1cc(/C=N/Nc2nc3ccccc3[nH]2)cc(OC)c1O	FLuc counter 4.78µM (no result: SMN2 splice up)
COc1cccc(-c2csc(NNC(=O)c3cccs3)n2)c1	FLuc counter inconclusive (no result: SMN2 splice up)
CCOc1ccc(CCNC(=O)c2c(C)oc3ncnc(N4CCOCC4)c23)cc1	none (no result: ELG1 repair inh, ELG1 genotoxic, SMN2 splice up, Rab9 prom act, NPC1 promoter act)
CN(C)S(=O)(=O)c1ccc(C(=O)Nc2ccc3ncccc3c2)cc1	FLuc counter 15µM, ELG1 repair inh inconclusive, ELG1 genotoxic inconclusive (no result: SMN2 splice up)
Cc1cnc(C(=O)Nc2cc(F)ccc2C)cn1	none
COc1ccc(NC(=O)c2c(NCc3cccc(OC)c3)sc3c2CCCC3)cc1	none (no result: ELG1 repair inh, ELG1 genotoxic, SMN2 splice up, Rab9 prom act, NPC1 promoter act)
O=C1CCCC(O)=C1C=Nc1ccc(O)cc1	none
COc1ccc(NC(=O)Nc2nnc(N3CCCCC3C)s2)cc1OC (centres undefined)	FLuc counter 17µM
O=C(c1nc(-c2ccc(Cl)cc2)n2c1CCCCC2)N1CCN(c2ccccc2)CC1	none (no result: ELG1 repair inh, ELG1 genotoxic, SMN2 splice up, Rab9 prom act, NPC1 promoter act)
O=C(COC(=O)[C@H](Cc1c[nH]c2ccccc12)NC(=O)c1ccc(Cl)cc1)Nc1ccc2c(c1)OCO2	FLuc counter 17µM
O=C(Nc1ccc2c(c1)CCC2)c1cnccn1	FLuc counter 12µM, ELG1 repair inh inconclusive, ELG1 genotoxic 6.51µM, SMN2 splice up 12.6µM, Rab9 prom act 3.16µM, NPC1 promoter act 3.55µM
Cc1cc(C(=O)C(C)Cl)c(C)n1Cc1ccco1 (centres undefined)	none
COc1ccc(C(=O)Oc2ccc3ccc(=O)oc3c2)cc1	FLuc counter 2.7µM (no result: SMN2 splice up)
COc1cccc(N2CCN(C(=O)CN3C(=O)COc4ccc(S(=O)(=O)N5CCC(C)CC5)cc43)CC2)c1	SMN2 splice up inconclusive (no result: ELG1 repair inh, ELG1 genotoxic, Rab9 prom act, NPC1 promoter act)
Cc1cccc(C(=O)OCC(=O)c2c(N)n(CC(C)C)c(=O)n(C)c2=O)c1O	ELG1 repair inh inconclusive (no result: SMN2 splice up)
CC(NC(=O)c1ccc(NC(=O)c2nsc3ccccc23)cc1)c1ccccc1 (centres undefined)	FLuc counter 3.01µM (no result: ELG1 repair inh, ELG1 genotoxic, SMN2 splice up, Rab9 prom act, NPC1 promoter act)
O=S(=O)(Cc1ccccc1)c1nnnn1-c1ccccc1	none (no result: FLuc counter, ELG1 repair inh, ELG1 genotoxic, Rab9 prom act, NPC1 promoter act)
Cc1ccc(C)c(Nc2nc(-c3ccccc3)c3cc(Br)ccc3n2)c1	none (no result: ELG1 repair inh, ELG1 genotoxic, Rab9 prom act, NPC1 promoter act)
CCOc1cc(/C=N/Nc2nc(C)cc(=O)[nH]2)ccc1O	FLuc counter inconclusive, ELG1 repair inh inconclusive (no result: SMN2 splice up)
COc1cc(/C=N/Nc2nc3ccccc3[nH]2)cc(Br)c1OCC(=O)N(C)C	FLuc counter 23.9µM, ELG1 repair inh inconclusive
Cc1ccccc1Nc1nc(N)nc(COC(=O)C2CCCCC2)n1	FLuc counter 15.1µM, ELG1 repair inh inconclusive
Cc1c(-c2nc(-c3ccc(C(C)(C)C)cc3)no2)n(C)oc1=O	FLuc counter 10.7µM, ELG1 repair inh inconclusive, ELG1 genotoxic inconclusive, Rab9 prom act inconclusive, NPC1 promoter act inconclusive (no result: SMN2 splice up)
CCN(C(=O)CN(C)S(=O)(=O)c1ccc2c(c1)c(=O)n(C)c(=O)n2C)c1ccc(OC)cc1	none (no result: ELG1 repair inh, ELG1 genotoxic, Rab9 prom act, NPC1 promoter act)
COc1cccc(/C=C/C(=O)OCC(=O)c2c[nH]c3ccccc23)c1OC	ELG1 repair inh 16µM
O=C(/C=C\NCC(=O)c1ccccc1)c1ccc2ccccc2c1	FLuc counter 27µM, ELG1 repair inh inconclusive (no result: SMN2 splice up)
COc1ccc(Nc2cccc3ccccc23)cc1	FLuc counter 27µM, ELG1 repair inh inconclusive, Rab9 prom act inconclusive (no result: SMN2 splice up)
